We go through 14 compounds from PubChem BioAssay (NCATS).

Results filed as inconclusive are left out. Some structures have more than one record in an assay (separate samples or runs), and their calls can disagree. Activity calls are given as the source filed them. Calls come from the whole dose curve; as a rule, active = well fitted inhibition curve with a large enough effect; inconclusive = small, poorly fitted or top-dose-only effect; inactive = flat fitted curve, though single readings scatter.
% is set by controls: 0 for no effect and ±100 for the full control effect; potency is the fitted concentration of half-maximal effect.

The assay deals with KB-3-1. As to the kind of experiment: Cytotoxic Profiling of Annotated Libraries Using Quantitative High-Throughput Screening (AID 1296008). Note: nearly all actives have a fitted effect of over 60% in size. The conditions noted are these: Five cell lines viability, CellTiter-Glo ATP luminescence, 48-72 h; max response: hits give low values. The essentials:
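Cells exposed to compounds for 48 or 72 hr at 37 degrees Celsius. Viability read as ATP-coupled luminescence with CellTiter-Glo after 10 min at room temperature.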
(In general: ATP-based viability assays read luminescence as a measure of living cells.)
Regarding `O=c1cccc2n1CC1CNC[C@H]2C1`, the compound was classed as inactive.

Turning to `COc1ccc(N(C(=O)Oc2c(C)cccc2C)c2ccnc(Nc3ccc(N4CCN(C)CC4)cc3)n2)c(OC)c1`, the Potency was 16.4 µM (active) and the max response is -15.9% (inactive).

With `CC(C)NCC(O)c1ccc([N+](=O)[O-])cc1` (stereo not given), the max response was -11.6% (inactive).

For `C[C@@H]1CC[C@H]2[C@@H](C)C(=O)O[C@@H]3O[C@@]4(C)CC[C@H]1[C@]32OO4`, the max response was -6.88% (inactive).

Take `COc1ccc2c(c[n+](C)c3c4cc5c(cc4ccc23)OCO5)c1OC`: the Potency was 26.4 µM (active).

Regarding `CN[C@@H](C)[C@H](O)c1ccccc1`, the max response was -0.943% (inactive).

In the case of `O=C1CCC[C@@H]2[C@H]3CCCN4CCC[C@@H](CN12)[C@@H]34`, the max response is 2.17% (inactive).

Regarding `Cc1c(C(=O)c2cccc3ccccc23)c2cccc3c2n1[C@H](CN1CCOCC1)CO3`, the Potency is 13.2 µM (active).

As to `C=CC(=O)NCNC(=O)C=C`, the max response is 1.85% (inactive).

On to `CC(C)(O)C(=O)Nc1ccc([N+](=O)[O-])c(C(F)(F)F)c1`, for which the max response is -3.83% (inactive).

As for `Cc1ccc(Cl)c(O)c1`, the max response was -1.89% (inactive).

For the compound `CC(C)[C@]12O[C@@H]1[C@@H]1O[C@]13[C@]1(O[C@H]1C[C@@H]1C4=C(CC[C@@]13C)C(=O)OC4)[C@H]2O`, the Potency was 0.001 µM (active).

Consider `COc1cc2cc(c1Cl)N(C)C(=O)C[C@H](OC(=O)C(C)C)[C@]1(C)O[C@H]1[C@H](C)[C@@H]1C[C@@](O)(NC(=O)O1)[C@H](OC)C=CC=C(C)C2`, for which the Potency was 0.332 µM (active).

For `O=S(=O)(O)C(F)(F)C(F)(F)C(F)(F)C(F)(F)F`, the max response is -15.1% (inactive).
